Sampled rows, rich in hits. Any-hit rate of the full collection: about 0.9%.
E coli growth-1 = inhibitors of Escherichia coli growth. OD600, 23 h; active compounds read low. OD600 absorbance (concentration not given with the values). 0.21% of 330,000 active. AID 1053175;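 active = OD600 absorbance below the run mean of sample wells minus 3.6 SD, in any replicate, cut at about 0.56 in these data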
Calb FLC = affects C. albicans growth with fluconazole | C. albicans CaCi-2 (fluconazole-resistant clinical isolate) + fluconazole, Alamar Blue growth, 48 h | 0.57% of 300,000 active | growth inhibition, % (no concentration beside the values);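 active = growth inhibition above about 58% in most replicates, limit read from the data, passing the limit was not always enough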;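 note: all wells also contain fluconazole at 8 µg/ml as a sub-toxic cotreatment; 0% = median of DMSO wells and 100% = median of geldanamycin control wells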
Tat export inh = inhibitors of E. coli Tat protein transport | E. coli MC4100 TorA-mCherry Tat export, fluorescence | inhibition, % at 10 µM | 0.036% of 340,000 active | AID 488895;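 active = mean replicate inhibition at least 50% and at least half of replicates individually reaching 50%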;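 note: exported cargo escapes ClpAP degradation while cytoplasmic cargo is degraded and loses fluorescence; 0% = median of neutral control wells and 100% = median of NaSCN control wells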
AddAB inh = less growth of phage-infected E. coli with AddAB; E. coli expressing H. pylori AddAB, absorbance growth; inhibition, % at 11.9 µM; 0.29% of 330,000 active; in the data active = inhibition above about 12%;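 note: 0% = vehicle wells of infected cells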
phage Ecoli inh = E. coli growth loss with phage present | growth absorbance | inhibition, % at 11.9 µM | 0.26% of 360,000 active | AID 651602; in the data active = inhibition above about 11%
E coli growth-2 = reduces bacterial viability in AddAB counter-screen | E. coli V3065 growth, OD600 absorbance, 18 h | inhibition, % at 11.9 µM | 0.27% of 330,000 active;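 active = inhibition above the campaign's mean inhibition across all tested compounds plus 3 SD, cut at about 9.9% in these data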;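 note: uninfected addAB+ strain grown without phage in ampicillin broth; 0% = DMSO wells and 100% = ciprofloxacin 0.95 µg/ml wells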
RecBCD conf = confirmation: growth loss of phage-infected RecBCD+ E. coli (RecBCD inhibitor screen). shares compounds with phage Ecoli inh. E. coli V66 + T4 2- phage, growth OD. inhibition, % at 11.9 µM. 45% of 890 active. AID 651982;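 active = mean inhibition over triplicates exceeding the hit threshold derived in the original primary screen, cut at about 11% in these data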
Ecoli viability = bacterial viability inhibition counter-screen for RecBCD; shares compounds with phage Ecoli inh; E. coli viability, absorbance (OD) growth; inhibition, % at 11.9 µM; 29% of 890 active; AID 651983; in the data active = inhibition above about 20%;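 note: E. coli strain V66 grown with compound alone and no phage infection; 0% = bacteria with DMSO vehicle only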
AddAB counter = growth loss of phage-infected AddAB E. coli, RecBCD counter-screen; shares compounds with phage Ecoli inh; 45% of 890 active; E. coli expressing H. pylori AddAB + T4 phage, OD growth; gene 2 mutant T4, recBCD-deleted host; inhibition, % at 11.9 µM;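 active = mean inhibition above the solvent-only control wells' mean plus 3 SD, cut at about 22% in these data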;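 note: higher means less bacterial growth from phage killing when AddAB is blocked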
An asterisk follows results filed as active; ? = inconclusive; / = no result given; ! = not active in a repeat.

SMILES	E coli growth-1	Calb FLC	Tat export inh	AddAB inh	phage Ecoli inh	E coli growth-2	RecBCD conf	Ecoli viability	AddAB counter
CC1CC=CC2C1C(=O)N(Cc1ccccc1)C2c1ccc(C=Cc2ccccc2)cc1F (stereo not drawn)	0.656	/	/	/	/	/	/	/	/
O=C(CSc1ccc2nnc(-c3ccccn3)n2n1)Nc1ccc2c(c1)OCCO2	0.702	-2.4	-3.0	-2.8	3.5	-3.2	/	/	/
O=c1c(O)cccc2cc(O)c(O)c(O)c12	0.625	-7.7	52.7*	11.1	14.2*	11.1*	7.9	9.2	9.9
Oc1ccc(F)c2cccnc12	0.683	0.7	-1.0	1.4	2.8	0.7	/	/	/
O=C(CN1CCOCC1)NN=Cc1ccc([N+](=O)[O-])o1	/	/	/	/	17.4*	/	10.4	9.5	53.8*
COc1cc2cccc(OC)c(=O)c2c(OC)c1OC	0.736	9.0	-4.0	3.7	1.3	3.7	/	/	/
CCN(CC)c1ccc(C(NC(=O)C(C)C)c2ccc3cccnc3c2O)cc1 (stereo not drawn)	/	/	/	/	20.9*	/	7.7	8.7	15.9
COC(=O)C1N2C(=O)C(NC(=O)COc3ccccc3)C2SC1(C)C (stereo not drawn)	0.648	/	/	/	/	/	/	/	/
COC(=O)C1=C(C)N(Cc2ccco2)C(=O)NC1c1ccccc1 (stereo not drawn)	0.675	/	/	/	/	/	/	/	/
Fc1ccc(-c2nc(-c3cccs3)[nH]c2-c2ccc(F)cc2)cc1	0.652	-6.6	-5.9	3.5	3.3	-0.5	/	/	/
O=C(NN=Cc1ccco1)/C(=C/c1cccc([N+](=O)[O-])c1)NC(=O)c1ccccc1	0.727	/	/	/	/	/	/	/	/
CCC(C)(C(=O)NC1CCCCC1)N(Cc1cccs1)C(=O)c1ccccn1 (stereo not drawn)	0.723	-1.7	-4.1	-1.2	1.4	0.1	/	/	/
O=C(NNC(=O)c1cc(-c2cccnc2)nc2ccccc12)Nc1ccc(Cl)cc1	0.524*	13.4	-2.4	8.1	13.3*	5.7	8.6	9.1	1.8
Cc1ccc(S(=O)(=O)Nc2cc(Cl)c(O)c3ncccc23)cc1	/	-3.8	-1.3	11.2	12.3*	11.2*	4.8	8.7	9.4
Fc1ccccc1CNC(=S)Nc1cccc(C(F)(F)F)c1	0.63	-16.2	-3.1	9.1	10.9*	6.7	7.4	8.1	9.8
CC(C)CCNC(=S)Nc1ccc(Br)cc1	0.592	-47.8	10.8	8.7	10.9*	7.8	4.1	4.7	12.4
O=C(Cc1ccc([N+](=O)[O-])cc1)NN=Cc1cccs1	0.718	/	/	/	/	/	/	/	/
O=C1C(F)=CC(COC(c2ccccc2)(c2ccccc2)c2ccccc2)OC1n1cc(F)c(=O)[nH]c1=O (stereo not drawn)	/	/	-3.6	/	12.1*	/	8.9	1.4	25.7*
Cc1ccc(C(=O)Cn2c(=N)n(N)c3ccccc32)cc1	0.694	-21.9	-4.1	3.5	81.6*	0.3	0.3	-0.3	-3.6
Cc1cc(Nc2ccccc2Cl)c2ccccc2n1	0.63	-0.8	-4.6	1.1	14.9*	1.8	-0.4	-0.9	9.3
O=C(Nc1cccc([N+](=O)[O-])c1)c1ccc([N+](=O)[O-])o1	/	/	/	/	20.5*	/	14.8*	17.4	89.8*
CCOc1ccc(OCCCC(=O)ON=C(N)c2ccccc2Cl)cc1	0.638	/	2.6	1.1	11.0*	-2.6	-0.1	-0.1	4.4
Cc1cccc(/C=C/C(=O)c2cc(Br)ccc(=O)c2O)c1	0.669	99.6*	-0.8	7.9	17.0*	5.9	5.6	6.6	5.3
Oc1ccc(/C=N/Nc2ccc(Cl)nn2)c(O)c1O	/	?	-2.8	2.1	10.9*	2.7	2.9	2.4	21.4*
O=C(Nc1ccc2[nH]ncc2c1)c1ccc(F)cc1	0.698	-7.5	-1.8	3.6	11.5*	0.3	-1.5	-1.8	-1.9
SMILES	E coli growth-1	Calb FLC	Tat export inh	AddAB inh	phage Ecoli inh	E coli growth-2	RecBCD conf	Ecoli viability	AddAB counter
Cn1cc(Cl)c(C(=O)NN=Cc2ccc3c4c(cccc24)CC3)n1	0.689	/	/	/	/	/	/	/	/
O=C(NC(Cc1ccccc1)C(=O)OCc1ccccc1)c1nc[nH]c1C(=O)NC(c1ccccc1)c1ccccc1 (stereo not drawn)	0.733	/	/	/	/	/	/	/	/
CC(C)c1ccc(NC(=O)CSc2nc3ncccc3[nH]2)cc1	0.679	10.1	17.7	2.7	8.4	3.0	/	/	/
CN(CC(=O)Nc1cccc(F)c1)C(=O)CC1CCCCC1	0.631	-12.1	4.4	-3.6	11.3*	-1.1	1.6	1.0	5.2
CC(=NNC(=O)CNC(=O)c1ccccn1)c1cccc([N+](=O)[O-])c1	0.646	/	/	/	/	/	/	/	/
C/C(C=NNc1nc(C)cc(C)n1)=C\c1ccc(C(C)C)cc1	0.714	/	/	/	/	/	/	/	/
O=c1c(O)c(-c2cccs2)oc2ccc(Cl)cc12	0.629	-26.4	-4.6	6.7	13.5*	7.7	2.8	4.9	7.7
Cc1nnc(NC(=O)CSc2ccc(-c3cccnc3)nn2)s1	0.656	2.5	-3.5	0.9	4.1	0.9	/	/	/
O=C1CC(C(=O)Nc2ccc(Cl)cc2)S/C(=N\N=Cc2ccco2)N1 (stereo not drawn)	0.695	/	/	/	/	/	/	/	/
Cc1cc([N+](=O)[O-])c(C)cc1-c1ccc(C=NNC(=O)c2cccnc2)o1	0.717	/	/	/	/	/	/	/	/
O=[N+]([O-])c1ccc(COc2cccnc2)cc1	0.726	-4.9	-1.2	2.6	2.0	1.2	/	/	/
CN(C)C=Nc1c(C(=O)NCc2ccccc2)nnn1Cc1ccccc1	0.681	/	/	/	/	/	/	/	/
Oc1ccc(-c2nc3ccccc3nc2-c2ccccc2)cc1	0.701	-27.6	-1.0	0.5	32.6*	0.3	-1.3	-1.3	-0.5
COc1ccc(CN2CCC3C=CCC(C(=O)N4CCOCC4)C3C2=O)cc1OC (stereo not drawn)	0.617	/	/	/	/	/	/	/	/
O=C(Nc1ccc(Cl)cc1)c1cc2c(cc1O)[nH]c1ccccc12	0.171*	-3.3	0.1	10.9	11.6*	10.2*	10.5	14.5	4.4
O=C(Nc1cccc(F)c1)Nc1cccc(Cl)c1	0.412*	32.1	0.0	8.3	14.3*	9.7	13.3*	12.7	8.1
Cc1ccc(-c2[nH]c3cc(C(=O)NCCCn4ccnc4)ccc3c(=O)c2O)cc1	0.679	73.7	-3.1	11.2	11.3*	7.7	3.4	5.4	6.8
Fc1ccc(NC(=S)Nc2ccccc2OC(F)F)cc1Cl	0.603	-2.1	4.4	4.7	12.5*	2.1	5.1	7.1	9.4
COc1cc(/C=N/NC(=O)c2ccncc2)ccc1O	/	/	-8.8	-1.8	100.3*!	-3.2	-1.8	-1.2	-0.6
O=C(CC12CC3CC(CC(C3)C1)C2)N/N=C/c1ccc([N+](=O)[O-])o1	/	0.4	-12.3	6.4	3.6	1.0	/	/	/
O=C(NN=Cc1ccccn1)C1CC1	0.661	/	/	/	/	/	/	/	/
C=CCn1cc(C(=O)N2CCN(C)CC2)c(=O)c2cc(S(=O)(=O)N3CCCC3)ccc21	0.762	-1.0	-2.3	3.3	21.6*	-0.7	-2.3	-2.0	-2.4
CC(C)(C)c1cc2nc3c(c(=O)n2[nH]1)CN(Cc1ccccc1)C3=O	0.653	-1.3	/	1.4	12.2*	2.0	-0.5	0.0	-0.5

Screening data as filed in PubChem BioAssay.
